S1P4 antag – blocks the human S1P4 receptor | inhibition, % at 4.98 µM | 220,000 compounds, 0.26% hits | AID 1510 | S1P4-expressing cells, antagonist mode, reporter read-out | O95977; in the data active = inhibition above about 29%
Target sequence (O95977 whole entry, looked up): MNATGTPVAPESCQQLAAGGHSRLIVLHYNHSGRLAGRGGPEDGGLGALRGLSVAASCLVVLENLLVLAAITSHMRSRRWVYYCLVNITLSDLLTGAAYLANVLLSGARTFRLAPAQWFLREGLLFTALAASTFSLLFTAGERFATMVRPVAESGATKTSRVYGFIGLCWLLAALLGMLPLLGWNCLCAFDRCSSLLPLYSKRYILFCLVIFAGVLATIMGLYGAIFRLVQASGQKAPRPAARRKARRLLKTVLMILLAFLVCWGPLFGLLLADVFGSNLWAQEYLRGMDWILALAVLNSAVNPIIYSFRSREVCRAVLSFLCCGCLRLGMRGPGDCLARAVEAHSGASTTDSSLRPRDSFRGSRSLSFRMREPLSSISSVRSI
AI-2 QS mod – modulators of Vibrio harveyi AI-2 quorum sensing system; Vibrio harveyi JMH597 AI-2 luminescence/OD600 ratio, 9 h; stronger effect = lower value; strain lacks LuxN and CqsS sensors; 0 = neutral-control median; activity change, % at 7.5 µM; 300,000 compounds, 0.4% hits; in the data active = activity change below about -75%, passing the limit was not always enough; inconclusive = no clear call, values can overlap the other calls;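 note: luminescence divided by OD600 gain over 9 h not by final OD600 alone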
S1P4 ag – human S1P4 receptor agonism; AID 1509; activation, % at 4.98 µM; O95977; 220,000 compounds, 0.35% hits; S1P4-expressing cell line, agonist reporter assay; in the data active = activation above about 11%
Hsp70 activator – switches on Hsp70 transcription; 200,000 compounds, 0.04% hits; activation, % at 10 µM; AID 1203; HeLa Hsp70 promoter luciferase reporter, luminescence; scaled: vehicle 0, proteasome-inhibitor control 100%;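 active = activation above the mean across all tested compounds plus 3 SD, cutoff set per campaign, cut at about 5.5% in these data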
S1P3 antag-1 – S1P3 (human) receptor antagonism | Q99500 | 170,000 compounds, 0.27% hits | AID 485 | inhibition, % at 4.98 µM | CHO S1P3 NFAT-BLA reporter, FRET fluorescence, antagonist mode;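 active = inhibition above the plate cutoff, the mean inhibition of test wells on that plate plus 3 SD, cut at about 28% in these data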;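 note: cells challenged with S1P at its EC80 of 0.8 µM; blue over green emission ratio from cleaved BLA substrate after 4 h stimulation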
S1P3 antag-2 – confirmation of human S1P3 receptor antagonists; shares compounds with S1P3 antag-1; 240 compounds, 30% hits; inhibition, % at 4.98 µM; AID 1429; CHO S1P3 NFAT-BLA reporter, FRET, antagonist mode;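 active = inhibition above the hit threshold that was computed for the earlier primary screen, cut at about 30% in these data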
A number is an active result; – = inactive; ? = inconclusive; · = no result shown. The list is not random: actives were taken first. Their share in the collection is about 0.97%.

SMILES | S1P4 antag | AI-2 QS mod | S1P4 ag | Hsp70 activator | S1P3 antag-1 | others
c1ccc(Cc2nnc3n2N=C(c2ccccc2)CS3)cc1 | – | – | – | – | 29.0 | S1P3 antag-2=–
O=C(/C=C/c1ccco1)Nc1ccc2c(c1)OCO2 | – | – | – | – | –
Cc1ccccc1Cn1c(=O)n(Cc2ccco2)c(=O)c2ccccc21 | – | – | – | – | 55
Cc1ccc(CNC(=O)NC2CCCCC2)cc1 | – | -89 | – | – | ·
O=C(NC(=S)NNC(=O)c1ccco1)c1ccc(Br)cc1 | · | -128.2 | · | · | ·
Cc1ccccc1C(=O)N1CCN(c2ccc(NC(=O)c3ccc4c(c3)OCO4)cc2)CC1 | – | – | – | – | 29.7 | S1P3 antag-2=36.0
c1ccc(CCc2nc(-c3ccccc3)no2)cc1 | – | -94 | – | – | ·
O=C(N/N=C/c1cc(Br)ccc1O)c1ccncc1 | – | -94.1 | – | · | –
CCCOc1ccc(C(=O)NNC(=S)NC(=O)c2ccccc2)cc1 | · | -212.9 | · | · | ·
CC(C)(C)c1ccc(C(=O)NC(=S)Nc2nc3c(s2)CCCC3)cc1 | – | – | – | – | –
COc1ccc(CN(CC2CCC(C(=O)O)CC2)C(=S)Nc2cc(C)ccc2C)cc1 (stereo not drawn) | – | · | – | – | 33.0 | S1P3 antag-2=–
CCOC(=O)N1CCN(C(=O)CNC2CCCCCCC2)CC1 | – | – | – | – | –
Cc1cc(C)c(C(N)=O)c(Nc2cccc(Cl)c2C)n1 | – | – | – | – | 55
CCc1cc(=O)oc2c(CN3CCCC3)c(O)c(Cl)cc12 | – | – | – | – | ·
Cc1cc(C)cc(N(C(=O)Cn2nnc3ccccc32)C(C(=O)NCc2ccco2)c2ccncc2)c1 (stereo not drawn) | – | – | – | – | ·
C/C(=N\Nc1ccc(S(N)(=O)=O)cc1[N+](=O)[O-])c1cccnc1 | · | – | · | · | ·
O=C(CCC(=O)c1ccc(F)cc1)Nc1cccc(C(F)(F)F)c1 | – | -77.5 | – | – | –
O=C(NCCS(=O)(=O)N1CCN(c2ccccc2)CC1)C1CC1 | · | – | · | · | ·
O=C(Oc1ccc2c(=O)c(Oc3ccc4ccccc4c3)coc2c1)c1cncc(Br)c1 | – | -83.1 | – | – | ·
COc1ccccc1C1CN(c2ccccc2)N=C1c1cccs1 (stereo not drawn) | – | – | – | – | ·
O=C(Nc1ccc(Nc2ccccc2)cc1)c1ccc(Br)o1 | – | -92 | – | – | –
Cc1cccc(/C=N/NC(=O)c2cc3c(s2)-c2ccccc2CC3)c1 | – | – | – | – | ·
CCOC(=O)c1c(C)nc2ccccn12 | – | – | – | – | 70
CC1CCN(C(=O)/C=C/c2ccc(C(C)(C)C)cc2)CC1 | – | -89 | – | – | –
CCC(C)C(=O)NCCc1ccc(S(N)(=O)=O)cc1 (stereo not drawn) | – | – | – | – | –
SMILES | S1P4 antag | AI-2 QS mod | S1P4 ag | Hsp70 activator | S1P3 antag-1 | others
O=C1CCCC(=O)N1c1ccc(O)cc1 | – | – | – | – | –
CC(C)c1nnc(NC(=O)c2cccs2)s1 | – | – | – | – | –
CCC1CCCCN1c1nc2c(c(=O)n(C)c(=O)n2C)n1CCSc1nc2ccccc2o1 (stereo not drawn) | · | · | · | · | –
O=C(Cc1ccccc1)Nc1cccc(N2C(=O)C=CC2=O)c1 | – | -88 | – | – | –
Cc1ccc(-n2c(Cc3cccn3C)nnc2SCC(=O)Nc2nnc(C)s2)cc1 | – | – | – | – | –
CCCOc1ccc(C(=O)NNC(=S)NC(C)=O)cc1 | – | ? | – | – | ·
c1ccc2c(NCCCN3CCOCC3)c3ccccc3nc2c1 | – | · | 11.5 | – | –
CCOC(=O)c1nnn(-c2nonc2N)c1COc1cc(C)c(Cl)c(C)c1 | – | – | – | – | 57.7
O=C(CCCC(=O)c1ccccc1)NCc1ccccc1 | · | – | · | · | ·
COc1ccc(CCNC(=O)C2CCCN(S(C)(=O)=O)C2)cc1OC (stereo not drawn) | – | -291.5 | – | – | ·
COc1cccc2cc(C(C)=O)c(=O)oc12 | – | – | – | – | –
Cc1ccccc1C(=O)Nc1nnc(-c2ccc(F)cc2)o1 | – | -82.2 | – | – | –
CC1(c2ccc(OC(F)F)cc2)NC(=O)N(CC(=O)Nc2ccc(OC(F)F)cc2)C1=O (stereo not drawn) | · | -92.6 | · | · | ·
COc1ccc(CC(=O)Nc2cc(Cl)ccc2O)cc1 | – | -94 | – | – | –
O=c1nc(N/N=C/c2ccccn2)cn[nH]1 | – | -88 | – | – | –
COc1cc(/C=C(/C#N)C(=O)c2c(C)[nH]c3ccccc23)ccc1OCC#N | – | – | – | · | 30.4 | S1P3 antag-2=–
O=[N+]([O-])c1ccc(Nc2ccccc2)c2nonc12 | · | – | · | · | ·
COC(=O)C1=C(c2ccc(OC)cc2)OC(=O)C1(C)C | · | – | · | · | ·
COc1ccc(S(=O)(=O)N2CCN(C)CC2)cc1C | – | – | – | – | 56
Oc1c(I)cc(Cl)c2cccnc12 | – | -107.8 | – | – | –
COc1ccccc1NC(=O)c1ccc(NC(=O)COC(=O)C2CCCO2)cc1 (stereo not drawn) | – | · | – | – | 30.1 | S1P3 antag-2=–
C/C(=N/NC(=O)c1cc(-c2ccc(Cl)s2)[nH]n1)c1ccco1 | – | – | – | · | 31.6 | S1P3 antag-2=–
CCO[C@H]1OC(C(=O)O)=C[C@@H](c2ccccc2)[C@@H]1CCCO | · | – | · | · | ·
CC(CCc1ccccc1)NC(=O)COC(=O)C1CCC(C(C)(C)C)CC1 (stereo not drawn) | – | – | – | – | –
CC(=O)NC(=S)NNC(=O)C(c1ccccc1)c1ccccc1 | – | -87 | – | – | –
SMILES | S1P4 antag | AI-2 QS mod | S1P4 ag | Hsp70 activator | S1P3 antag-1 | others
COC(=O)NCC(c1ccco1)N1CCN(c2ccc(OC)cc2)CC1 (stereo not drawn) | – | – | – | – | –
CC(C)=CC1C(C(=O)Nc2ccc(Br)cn2)C1(C)C (stereo not drawn) | – | – | – | – | 71
c1ccc2c(N3CCCCC3)nc(N3CCOCC3)nc2c1 | – | – | – | – | –
CC(NC(=O)c1cc(S(=O)(=O)N2CCOCC2)ccc1N1CCCC1)c1ccc(Cl)c(Cl)c1 (stereo not drawn) | · | – | · | · | ·
CC(=O)Nc1cccc(NC(=O)CSc2nnnn2C)c1 | – | – | – | – | 70.2
CCCC(=O)NC(c1ccc(N(C)C)cc1)c1ccc2cccnc2c1O (stereo not drawn) | · | -90.2 | · | · | ·
CCCCCc1ccc(-c2ccc(/C=C/C(=O)O)cc2)nc1 | – | -89 | – | – | –
Cn1cc(Cl)c(C(=O)Nc2cnn(Cc3ccc(F)cc3)c2)n1 | – | -80.9 | – | – | –
O=C(O)c1ccc(S(=O)(=O)c2ccc3c(c2)C(=O)N(Cc2ccco2)C3=O)cc1 | – | – | – | – | 105.7
CCOc1ccc(C(C(=O)NC2CCCC2)N(CCCO)C(=O)c2ccc(-c3ccccc3)[nH]2)cc1 (stereo not drawn) | – | – | – | – | –
CCc1ccc(Nc2cc(C)nc3ncnn23)cc1 | · | – | · | · | ·
COc1ccc(OC)c(S(=O)(=O)n2nnc3ccccc32)c1 | – | – | – | – | –
O=C(COC(=O)c1cccc(S(=O)(=O)N2CCc3ccccc32)c1)Nc1ccc(Cl)cn1 | – | – | – | – | –
O=C(NNc1nc2cc3c(cc2s1)OCO3)c1cccc(F)c1 | – | -88.3 | – | – | –
COc1ccc(S(=O)(=O)N2CCN(c3ccc(C)cc3C)CC2)cc1OC | – | – | – | – | 103
O=C(COC(=O)C1CCN(S(=O)(=O)c2ccccc2)CC1)NC(=O)c1ccc(OC(F)F)cc1 | – | – | – | – | –
